# The source made the active and inactive calls. The calls were made as follows: active = hit-call score of the fitted dose curve at least 0.9, where 1 is the maximum; inactive = score below 0.9.
# Assay: CCTE_Shafer_MEA_acute_burst_percentage_mean: CCTE's Neural Acute Assay for Percentage of Spikes in a Burst, Shafer Lab (AID 2284017);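 as to AC50: curve fitted for loss of signal so potency reflects decreased burst percentage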
# Method: CCTE_Shafer_MEA_acute assay is conducted using Axion Biosystems 48 well microelectrode array (MEA) plates and Maestro recording system. Each well of the MEA plate contains a grid of 16 microelectrodes embedded in the culture surface. Electrically active cells, such as neurons, can be cultured over the electrodes, and electrical activity in these cells can be recorded extracellularly. The spontaneous firing of neurons is captured from each electrode on a microsecond timescale providing both temporally and spatially precise data. […] The CCTE_Shafer_MEA_acute assay uses primary cultures of rat cortical neurons. As these cultures mature over time, neural networks develop functional activity and form cohesive networks in which electrical activity can be highly coordinated. Baseline 40-minute recordings are made on days post-plating 13 or 15, followed by a secondary 40-minute recording after chemical exposure.CCTE_Shafer_MEA_acute_burst_percentage_mean is a component of the CCTE_Shafer_MEA_acute assay. It measures the percentage of spikes (action potential firing) in a single-electrode burst (temporally-clustered groups of spikes) as the number of spikes in bursts divided by the total number of spikes during a recording in a microelectrode array (MEA) using Axion Biosystems Maestro 768 channel amplifier with the AxIS adaptive spike detector. The average of the burst percentages across electrodes is calculated to report a well-level value. The recordings before and after chemical treatment are used to calculate a percent change in the mean burst percentage in each well.Data from the assay component CCTE_Shafer_MEA_acute_burst_percentage_mean was analyzed into 1 assay endpoint. This assay endpoint, CCTE_Shafer_MEA_acute_burst_percentage_mean, was analyzed in the negative analysis fitting direction relative to DMSO as the negative control and baseline of activity. Using a type of functional reporter, gain or loss-of-signal activity can be used to understand electrical activity.
# Spontaneous activity in the cortical cultures was recorded using an Axion Biosystems Maestro 768 channel amplifier and Axion Integrated Studios (AxIS) v1.8 (or later) software. The amplifier recorded from all channels simultaneously (gain = 1200 x; sampling rate = 12.5 kHz/channel): raw signals were filtered with a Butterworth band-pass filter (300-5000 Hz), which filters out slower local field potentials leaving only fast potentials, i.e., "spikes", arising from extracellular currents associated with action potentials (Pine 2006; Wheeler and Nam 2011). On-line spike detection of filtered signals was conducted with the AxIS adaptive spike detector, using a threshold of 8x the root mean squared (rms) noise on each channel. Any electrodes with rms noise levels greater than 5 uV were grounded (e.g., no data were recorded). Once grounded, an electrode was grounded for the duration of the experiment. All recordings were conducted at 37 C. Wells were deemed usable if on the day of the exposure >/= 10 electrodes were active (defined as >/= 5 spikes/min). On DIV 13 or 15, a minimum of three wells from one cortical culture preparation were treated with each compound (0.03-40 uM). Prior to recording baseline activity, each mwMEA plate was placed in the Maestro at 37 C and allowed to sit for 20 min while firing rates stabilized. Baseline activity (40 min) was recorded before the addition of each compound. An additional 40 min of spontaneous activity was recorded in the presence of each compound. Changes in network parameters relative to baseline were assessed following compound treatment.
Compound,outcome,AC50
CCC1(c2ccccc2)C(=O)N=C(O)NC1=O (stereo unspecified),inactive,
CCC(C)(C)c1ccc(O)cc1,,9.06 µM (active)
COP(=O)(CCC(=O)NCO)OC,inactive,
[N-]=[N+]=[N-],inactive,
ClC1=C(Cl)C2(Cl)C3C(Cl)C(Cl)CC3C1(Cl)C2(Cl)Cl (stereo unspecified),,0.29 µM (active)
CC(Cl)(Cl)C(=O)O,inactive,
CC(C)(C)c1ccccc1OP(=O)(Oc1ccccc1)Oc1ccccc1,,6.79 µM (active)
CCOP(=S)(Oc1ccc([N+](=O)[O-])cc1)c1ccccc1 (stereo unspecified),inactive,
Nc1ccc2ccccc2c1,inactive,
Cc1ccc(N)cc1N,inactive,
O=C(O)C1C(C(=O)O)C2(Cl)C(Cl)=C(Cl)C1(Cl)C2(Cl)Cl (stereo unspecified),inactive,
ClC(Cl)(Cl)c1ccccc1,inactive,
CCCCC(CC)COP(=O)(Oc1ccccc1)Oc1ccccc1 (stereo unspecified),,23.7 µM (active)
c1ccc2c(c1)Nc1ccccc1S2,,25.8 µM (active)
COCCOCCO,inactive,
CCOc1ccc(C(C)(C)COCc2cccc(Oc3ccccc3)c2)cc1,,25.4 µM (active)
